High-throughput results deposited in PubChem by National Center for Advancing Translational Sciences (NCATS).
Sampled rows, rich in hits. Any-hit rate of the full collection: about 10%.
HEK cytotox: Cytotoxic Profiling in HEK 293 Cell Line of Diverse Libraries Using Quantitative High-Throughput Screening. Potency, µM (series often up to 115 µM), for the others: at the highest dose activity change, negative = cytotoxicity, actives largely listed as inhibitors. HEK 293 viability, ATP luminescence (CellTiter-Glo), 48-72 h. 6.6% of 94,000 active; note: nearly all actives have a fitted effect of over 60% in size
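Luminescence from cellular ATP, measured with CellTiter-Glo, indicates HEK 293 viability. Cells plated at 250 cells/well are treated with compound for 48 or 72 hr at 37 degree Celsius before reagent addition.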
GPT2 inh: Primary qHTS assay for inhibitors of Glutamate pyruvate transaminase 2 (GPT2); Alanine aminotransferase 2 (Homo sapiens), Q8TD30; Recombinant GPT2, coupled pyruvate oxidase/HRP Amplex Red fluorescence; Potency, µM (doses to about 57.7 µM), for inactives: top-dose activity change, negative = inhibition, hits mostly inhibitors; 0.25% of 100,000 active; AID 1671188, 2021; note: nearly all actives have a fitted effect of over 60% in size
Target sequence (Q8TD30 whole entry, looked up): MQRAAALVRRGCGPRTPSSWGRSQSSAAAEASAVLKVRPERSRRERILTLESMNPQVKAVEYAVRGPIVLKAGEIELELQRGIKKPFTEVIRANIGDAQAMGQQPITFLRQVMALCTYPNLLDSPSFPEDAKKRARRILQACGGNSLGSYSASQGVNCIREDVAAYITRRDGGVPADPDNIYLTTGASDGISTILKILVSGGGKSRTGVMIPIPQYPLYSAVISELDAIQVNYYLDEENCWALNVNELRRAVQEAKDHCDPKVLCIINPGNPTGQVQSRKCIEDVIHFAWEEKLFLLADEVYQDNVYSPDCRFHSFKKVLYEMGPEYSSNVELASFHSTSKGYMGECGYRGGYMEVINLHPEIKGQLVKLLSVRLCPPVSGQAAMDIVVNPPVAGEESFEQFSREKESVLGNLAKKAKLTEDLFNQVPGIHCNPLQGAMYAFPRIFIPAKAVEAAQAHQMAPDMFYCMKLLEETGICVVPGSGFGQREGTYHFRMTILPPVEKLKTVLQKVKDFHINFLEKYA
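Inhibition is scored from Amplex Red fluorescence generated when pyruvate oxidase and HRP act on pyruvate released by GPT2. Reactions contain 10ng/uL enzyme, 250uM a-KG and 2mM L-alanine and run 30 min at room temperature.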
Luciferase inh: Firefly luciferase inhibition profiling of diverse chemical library using quantitative high-throughput screening; 2.5% of 76,000 active; AID 1347043, 2019; Luciferin 4-monooxygenase (Photinus pyralis), P08659; purified P. pyralis luciferase, luminescence, biochemical; Potency, µM (titrated, usually from 115 µM), usual class: inhibitors; note: nearly all actives have a fitted effect of over 65% in size
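Biochemical qHTS: compound (6-point titration) added to 10uM D-luciferin plus 10uM ATP in Tris acetate pH 7.5 buffer with Mg, Tween-20 and BSA, then purified enzyme at 10nM; light output imaged.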
NIH3T3 tox: Cytotoxic Profiling in NIH 3T3 Cell Line of Diverse Libraries Using Quantitative High-Throughput Screening; NIH 3T3 viability, CellTiter-Glo ATP luminescence, 48-72 h; 4.3% of 94,000 active; AID 1345082, 2018; Potency, µM (top dose mostly 96.7 µM), inactives show at the top dose activity change, negative = cytotoxicity, usual class: inhibitors; note: nearly all actives have a fitted effect of over 55% in size
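Viability of NIH 3T3 cells after 48 or 72 hr compound treatment at 37 °C was assessed by CellTiter-Glo, with luminescence imaged following a 10 min room-temperature step.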
hNpr1 antagonist: Natriuretic polypeptide receptor (hNpr1) antagonism - Primary qHTS; AID 1347048, 2019; HEK293 hNpr1 GloSensor cGMP, ANP-stimulated luminescence; 1.6% of 76,000 active; Atrial natriuretic peptide receptor 1 (Homo sapiens), P16066; Potency, µM (top dose mostly 46.3 µM), without a hit: at the highest dose activity change, negative = inhibition, actives largely listed as inhibitors; calls by dose curve; note: nearly all actives have a fitted effect of over 60% in size
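HEK293 cells stably expressing human Npr1 and cGMP GloSensor pGS-40F, loaded 2 h with 2% GloSensor reagent, given compound 30 min at room temperature. Luminescence read before and 20 min after 0.1 nM hNppA.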
Starred values were filed as active, the others as inactive; i = inactive; u = inconclusive; x = not tested or not shown; ! = not active in a repeat; [ ] = remark or other dose. Unless noted, calls come from the whole dose curve; as a rule, active = well fitted curve in the direction sought with a large enough effect; inconclusive = small, poorly fitted or top-dose-only effect, or another doubt; inactive = no such curve, though single readings can be large; an effect the other way counts as inactive or inconclusive. % is set by controls: 0 for no effect and ±100 for the full control effect; potency is the fitted concentration of half-maximal effect.

SMILES	HEK cytotox	GPT2 inh	Luciferase inh	NIH3T3 tox	hNpr1 antagonist
CCOC(=O)C1(Cc2ccccc2C(F)(F)F)CCNCC1	u	3%	i	u	1%
CNC(=O)C1CCCN1Cc1ccc(-c2cc(C)cc(C)c2)cc1 (centres undefined)	u	i	x	u	x
O=C(c1ccc(Cl)cc1)N1CCOCC2(CN(Cc3ccccc3)C2)C1	-69%[172 µM]	i	i	3.2µM*	3%[70.6 µM]
CC1(c2ccccc2)N(Cc2cccnc2)C(=O)OC12CCN(C(=O)c1ccccc1)CC2 (centres undefined)	1%[172 µM]	-12%[88.5 µM]	i	u	-6%[70.6 µM]
CCc1ccc(NC(=O)c2ccc(Cn3ccn4nc5c(c4c3=O)CCCC5)cc2)cc1	20µM*	i	u	u	-19%
CCOc1ccc(NC(=O)Cn2c(N3CCN(c4ccccc4)CC3)nc(C)cc2=O)cc1	u	-13%	i	-5%	-3%
COc1ccccc1CNC[C@@H]1C=C(C)[C@H](Cc2nc3c(C)cccc3[nH]2)C[C@H]1C(C)C	u	-9%[88.5 µM]	i	25µM*	u
O=[S+]([O-])(Nc1nncs1)c1ccc2c(c1)OCCN(Cc1ccncc1)C2	4%[172 µM]	-24%[88.5 µM]	i	u	-3%[70.6 µM]
Cc1ccc(NC(=O)C2CC(=O)N(c3n[nH]c4cccc(F)c34)C2)nc1 (centres undefined)	6%	i	i	i	5%
COCCNc1nc(-c2c(C)noc2C)cc2cc(C(C)C)oc12	71µM*	i	i	u	2%[70.6 µM]
Cc1nn(-c2ccc(C(F)(F)F)cc2)c(C)c1[C@@H]1C=C[C@@H](NC(=O)Nc2cccc(C#N)c2)C1	u	-12%	7.1µM*	25µM*	u
CCOc1ccc(-c2cc3c(=O)n(CCNC(=O)c4ccoc4)ccn3n2)cc1	45µM*	i	20µM*	-25%	-5%
CC#CCn1cc2c3c(cccc31)[C@H](CC(C)C)N[C@H](C(=O)NCc1ccccc1)C2	63µM*	u	i	u	-21%[70.6 µM]
COc1ncc(-c2cccc(COc3ccc4c(cnn4CC[S+](C)(=O)[O-])c3)c2)cn1	71µM*	u	u	-15%[138 µM]	u
Cc1ccc(-n2nc(C)c([C@@H]3C=C[C@@H](NC(=O)NC4CCCCC4)C3)c2C)cc1Cl	u	-10%[88.5 µM]	8.9µM*	u	-20%[70.6 µM]
COc1ccc(Nc2cc3c(cn2)CN(Cc2ccncc2)CCN3)cn1	u	5%[88.5 µM]	i	-23%[138 µM]	0%[70.6 µM]
CC(=O)Nc1ccc(-c2nnc3n2CCN(C(=O)c2ccc(Cl)cc2)C3)cc1	-1%	x	x	-10%	x
COc1ccc(O[C@H]2COCCN(S(=O)(=O)c3ccc(OC)cc3)C2)cc1	u	-10%[88.5 µM]	i	u	-1%[70.6 µM]
Cn1c([C@H]2CCN(Cc3ccc4c(c3)OCO4)C2)nc2ccccc21	u	-24%[88.5 µM]	i	u	-11%[70.6 µM]
O=C(NC1COC1)c1ccc2c(c1)C1(CCN(CC3CC3)C1)CN2Cc1ccccc1 (centres undefined)	u	-4%[88.5 µM]	i	-25%[138 µM]	3%[70.6 µM]
O=C(C1CCN([S+](=O)([O-])c2ccccc2)CC1)N1CCC(N2CCCC2=O)CC1	-3%	i	x	-23%	x
CC1(CCCCc2ccccc2)COc2ccc(C(=O)NC3CCC(O)CC3)cc2N1 (centres undefined)	71µM*	-10%[88.5 µM]	i	79µM*	-5%[70.6 µM]
CC1(C(=O)NCC2CCCO2)CCc2cnc(NCc3ccccc3)nc21 (centres undefined)	-26%[172 µM]	-2%[88.5 µM]	i	50µM*	-5%[70.6 µM]
Cc1ccc(CN[C@@H]2CO[C@H](CNC(=O)c3ccccc3)[C@H]2O)cc1	-12%[172 µM]	3%[88.5 µM]	i	-19%[138 µM]	-14%[70.6 µM]
Cc1ccccc1C(=O)NC1CCN(Cc2ccc(-c3ccsc3)cc2)C1 (centres undefined)	79µM*	4%	x	u	x
SMILES	HEK cytotox	GPT2 inh	Luciferase inh	NIH3T3 tox	hNpr1 antagonist
COc1cccc(-c2ccc(C(=O)NCCNC(=O)Cc3ccc(F)cc3)cc2)c1	89µM*	x	x	u	x
Cc1cc(F)ccc1OCC(=O)c1ccc2c(c1)N(C(C)C(=O)NCc1ccc(F)cc1)C(=O)CO2 (centres undefined)	45µM*	i	i	u	-9%
Cc1cn2nc(C(=O)N3CCC(NC(=O)c4cccc(N(C)C)c4)CC3)cc2c(=O)[nH]1	-12%	i	35µM*	-20%	0%
N#Cc1ccc(CN2CCC3(C2)C(=O)N(c2ccccc2)c2ccccc23)cc1 (centres undefined)	16µM*	-6%	x	u	x
CCOc1ccc(C(=O)NC2CCCN(c3cc(-c4ccc(F)cc4)[nH]n3)C2)cc1OCC (centres undefined)	28µM*	2%	i	32µM*	0%
CN(C)c1ccc(CN2CCC3(CC2)C(=NC2CCCCC2)NC(=O)N3c2cc(F)cc(F)c2)cc1	u	5%	x	-25%	x
COc1ccccc1C(=O)NC1CCN(Cc2cccc(-c3cccs3)c2)CC1	22µM*!	-2%	x	32µM*!	x
CCN1C(=O)CN(C(=O)Cc2ccccc2)CC12CCOCC2	-6%	i	x	-21%	x
CN(C)C[C@@H]1CN(Cc2cccnc2)C[C@H]1NC(=O)c1cc2ccccc2[nH]1	u	i	i	u	-7%
CCn1nccc1C(=O)N1CCC(N2CC(OCC3CC3)C23CCOCC3)CC1 (centres undefined)	-2%	-12%	x	-4%	x
COc1ccc(CNc2cc(Cl)nc3ccnn23)cc1	71µM*	5%[88.5 µM]	i	u	-24%[70.6 µM]
COc1ccccc1Nc1ccnc(N2CCCC(C(=O)N(C)C)C2)n1 (centres undefined)	u	i	x	u	x
FC(F)(F)C1CN(c2ccc3cc(Cl)ccc3n2)CCO1 (centres undefined)	u	-24%	25µM*	u	5%
COC(=O)c1ccc2nc(CO[C@H]3CN(Cc4ccc(C(F)(F)F)cc4)C[C@H]3F)[nH]c2c1	50µM*	-11%	i	u	u
COc1ccc(CN2CCOc3nc(-c4cccc(C#N)c4)ncc3C2=O)cc1	100µM*	0%[88.5 µM]	i	u	-26%[70.6 µM]
CCCS(=O)(=O)N[C@H]1C[C@@H](c2nc(-c3ccc4c(c3)OCO4)no2)N(C)C1	u	3%[88.5 µM]	45µM*	-25%[174 µM]	1%[70.6 µM]
Cc1nnc2ccc(N3CCC(NC(=O)C4CCCC4)C3)nn12 (centres undefined)	-11%[172 µM]	x	x	-31%[138 µM]	x
O=C(NC1CCCCCC1)C1CCN(C(=O)c2ncn3c2COC(c2ccc(F)cc2)C3)CC1 (centres undefined)	4%	i	i	i	-6%
